From PubChem BioAssay (NCATS)
Inconclusive results are not listed. Calls of active or inactive are those of the source. The call rests on the fitted dose curve; in most records, active means well fitted inhibition curve with a large enough effect; inconclusive means small, poorly fitted or top-dose-only effect; inactive means no such curve, though single readings can be large or run the other way.

Each compound was assayed against Retinaldehyde dehydrogenase 3 (Homo sapiens) (UniProt P47895) (assay: qHTS for Inhibitors of the Aldehyde Dehydrogenase Family (ALDH1A3) Primary screen (AID 2061315)). Settings: ALDH inhibition qHTS; series mostly up to 56 µM.
Potency means the concentration at half of the fitted maximal effect.

| SMILES | Potency |
| --- | --- |
| Cc1c(C(=O)OCC2CCCC2)[nH]c2c1C(=O)CC(c1ccco1)C2 (stereo unspecified) | inactive |
| Cc1cc(C)nc(NC(=S)N2CCN(c3ccc4nccn4c3)CC2)c1 | inactive |
| Oc1ccc(Nc2ccccc2F)c2cccnc12 | 1.26 µM (active) |
| Nc1nc2c(s1)C(c1ccccc1Cl)CC(=O)N2 (stereo unspecified) | inactive |
| CC(=O)Nc1sc2c(c1-c1nccs1)CCNC2 | inactive |
| O=C(Cc1ccccc1)Nc1sc2c(c1C(=O)Nc1ccc(Cl)cc1)CCCC2 | inactive |
| CC(=O)N1CCN(c2ccc(NS(=O)(=O)c3ccc4c(c3)CC(=O)N4)cc2)CC1 | inactive |
| COC(=O)CCSC/C=C(\C)CCn1cc(CCc2ccc(-c3ccccc3)cc2)nn1 | inactive |
| CC(=O)Nc1sc2c(c1-c1ccccc1)CCN(C(=O)OC(C)(C)C)C2 | inactive |
| O=C(c1ccccc1O)N(Cc1ccco1)Cc1ccco1 | inactive |
| Cc1ccc(-c2ccnc(N3CCC(C(N)=O)CC3)n2)cc1 | inactive |

These compounds were tested against Aldehyde dehydrogenase 1A1 (Homo sapiens) (UniProt P00352) (assay: qHTS for Inhibitors of the Aldehyde Dehydrogenase Family (ALDH1A1) Confirmatory screens (AID 2061316; further: nearly all actives have a fitted effect of over 65% in size)). Settings: ALDH inhibition qHTS; series mostly up to 47.3 µM.

| SMILES | Potency |
| --- | --- |
| NC(=O)C1CCN(c2nc(-c3ccc(-c4ccccc4)cc3)cs2)CC1 | inactive |
| CC(=O)Nc1sc2c(c1-c1cccc3[nH]ncc13)CCNC2 | 11.3 µM (active) |
| N#Cc1ccc(N2CCN(S(=O)(=O)c3ccc4c(c3)CC(=O)N4)CC2)cc1 | inactive |
| O=C(Nc1cccc(Cc2ccccc2)n1)c1ccc(-c2cccc([N+](=O)[O-])c2)o1 | 5.65 µM (active) |
| COc1cc(/C=C(\C#N)C(=O)Nc2ccc(C(=O)O)cc2)ccc1OC(=O)c1cccc(F)c1 | inactive |
| Cc1csc(CNc2ncnc3cc(-c4ccc5c(c4)OCO5)ccc23)n1 | 11.3 µM (active) |
| NC(=O)c1cccc(-c2cnc3c(O)ccc(C(=O)O)c3c2)c1 | 8.96 µM (active) |
| Cc1ccc(S(=O)(=O)Nc2cc(S(=O)(=O)c3ccc(C)cc3)c(O)c3cccnc23)cc1 | 1.42 µM (active) |
| CC(C)(C)C(=O)N1CCN(c2cccc(Nc3nn4c(=O)c5ccccc5nc4s3)c2)CC1 | 7.98 µM (active) |
| CC(=O)Nc1ccc(OCc2cccc(-c3nc4ccccc4c(=O)n3Cc3ccco3)c2)cc1 | 2.83 µM (active) |
| O=S1(=O)Nc2c(ccc3cccnc23)-c2ccccc21 | inactive |
| Cc1c(C(=O)OC[C@H]2CCCO2)[nH]c2c1C(=O)CC(c1ccco1)C2 (stereo partly specified) | 1.42 µM (active) |
| CC(=O)NC(C)c1cc(Cl)c2ccccc2c1O (stereo unspecified) | 4 µM (active) |
| COc1ccc(C(=O)c2ccc(-c3no[n+]([O-])c3C#N)cc2)cc1 | 5.65 µM (active) |
| N#Cc1cccc(OC2=NS(=O)(=O)c3ccccc32)c1 | 5.04 µM (active) |
| FC(F)(F)c1ccccc1-c1nc(NCc2ccc(-c3ccccc3)cc2)c2ccccc2n1 | inactive |
| O=C1CCCC2=C1C(c1cccnc1Br)N=C(Nc1nc3ccccc3o1)N2 (stereo unspecified) | 11.3 µM (active) |
| Cc1c(C(=O)OCC2CCCC2)[nH]c2c1C(=O)CC(c1ccco1)C2 (stereo unspecified) | 1.13 µM (active) |
| Cc1cc(C)nc(NC(=S)N2CCN(c3ccc4nccn4c3)CC2)c1 | 7.12 µM (active) |
| Oc1ccc(Nc2ccccc2F)c2cccnc12 | inactive |
| COc1ccc2ccccc2c1CN(C)CC(=O)Nc1ccc(N2CCOCC2)cc1 | 7.98 µM (active) |
| Cc1sc(NC(=O)Cc2ccc3c(c2)OCO3)nc1-c1ccc2c(c1)CCN2C | 3.57 µM (active) |
| CC(=O)Nc1sc2c(c1-c1cc3ccccc3o1)CCNC2 | 8.96 µM (active) |
| CCC(=O)NC(c1cccs1)c1cc([N+](=O)[O-])c2cccnc2c1OC (stereo unspecified) | 11.3 µM (active) |
| COc1ccc(-c2ccc(C)cc2)cc1CC(=O)N(C)C(C)c1ccco1 (stereo unspecified) | 11.3 µM (active) |
| O=C(Cc1ccccc1)Nc1sc2c(c1C(=O)Nc1ccc(Cl)cc1)CCCC2 | 11.3 µM (active) |
| Nc1ccc(CNc2ccc([S+](=O)([O-])Nc3nccs3)cc2)c(O)c1 | 3.18 µM (active) |
| COC(=O)CCSC/C=C(\C)CCn1cc(CCc2ccc(-c3ccccc3)cc2)nn1 | 4.49 µM (active) |
| CC(=O)Nc1sc2c(c1-c1ccccc1)CCN(C(=O)OC(C)(C)C)C2 | 7.98 µM (active) |
| Cc1cc(C)nc(NC(=S)N2CCN(c3cccc4cnccc34)CC2)c1 | 10.1 µM (active) |
